Activity calls are given as the source filed them.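 How the source made its calls, unless noted: active means compound raises insulin release from rat beta cells at 5 mM glucose, no numeric limit stated; inactive means the rest.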
Columns and labels:
[1] = Wnt pathway potentiators raising nuclear beta-catenin – imaging, WNT3A-conditioned medium, mouse C2C12, NPC library, primary screen (AID 1117326; in the data active means nuclear beta-catenin stimulation mostly above about 4.2%, no sharp cut-off; inactive means mostly below about 10%; further: reference of the scale not given here); conditions: stronger effect = higher value
[2] = stimulators of insulin release from INS-1E, primary screen, cell-based, 5 mM glucose, NPC library (AID 1117329); conditions: rat INS-1E insulin secretion, at 10 µM, stronger effect = higher value; further: reference of the scale not given here
[3] = growth inhibition of GSK3B-pretreated HCT116 cells – cell-based, CellTiter-Glo, 0.2 to 20 µM (AID 1117336;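 active means compounds lowering colon cancer cell viability after pretreatment blocking the GSK3B kinase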); conditions: HCT116 viability after GSK3B inhibitor, at 20 µM, stronger effect = higher value
[4] = inhibition of endothelial tube formation, primary screen, imaging, VEGF stimulated, CD31 staining, tube area, NPC library (AID 1117340;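 active means compound that reduces growth-factor-driven endothelial tube area in a mixed cell culture, no cutoff stated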); conditions: VEGF-stimulated ADSC/ECFC co-culture, at 10 µM, stronger effect = higher value
[5] = GLP1 release stimulators, primary, NCI-H716, NPC library (AID 1117341;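 active means compound raises GLP1 secretion from the human gut endocrine cells, with no numeric limit stated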; further: reference of the scale not given here); conditions: NCI-H716 cells, at 10 µM, stronger effect = higher value
[6] = HCT116 colon cancer cell growth inhibition, primary screen, CellTiter-Glo luminescence, NPC library (AID 1117342;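 active means compounds that lower survival of HCT116 colon cancer cells in the luminescence readout, no numeric limit stated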); conditions: at 20 µM (top of the series)
[7] = reduced SW480 viability measured with CellTiter-Glo, NPC library, primary (AID 1117343;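 active means compounds that lower viability of the colon cancer cells in the luminescence readout, with no numeric limit stated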); conditions: CellTiter-Glo luminescence; at 20 µM (top of the series) unless noted
[8] = NPC library primary testing for decreased DLD-1 cell viability via CellTiter-Glo (AID 1117346;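 active means compounds that lower survival of DLD-1 colon cancer cells in the luminescence readout, no cutoff given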); conditions: DLD-1 viability, CellTiter-Glo luminescence; at 20 µM (top of the series)
[9] = target: NAD(+) hydrolase SARM1 (Homo sapiens) (UniProt Q6SZW1); assay: blocking NAD cleavage by SARM1 SAM-TIR – cell lysate, NAD-Glo luminescence (AID 1508614;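 active means compound whose remaining NAD level is above about 45 nM, limit read from the data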); conditions: SAM-TIR HEK293T lysate NADase, at 1 µM, stronger effect = higher value
NAD(+) hydrolase SARM1 (Homo sapiens), sequence (Q6SZW1 whole entry, looked up): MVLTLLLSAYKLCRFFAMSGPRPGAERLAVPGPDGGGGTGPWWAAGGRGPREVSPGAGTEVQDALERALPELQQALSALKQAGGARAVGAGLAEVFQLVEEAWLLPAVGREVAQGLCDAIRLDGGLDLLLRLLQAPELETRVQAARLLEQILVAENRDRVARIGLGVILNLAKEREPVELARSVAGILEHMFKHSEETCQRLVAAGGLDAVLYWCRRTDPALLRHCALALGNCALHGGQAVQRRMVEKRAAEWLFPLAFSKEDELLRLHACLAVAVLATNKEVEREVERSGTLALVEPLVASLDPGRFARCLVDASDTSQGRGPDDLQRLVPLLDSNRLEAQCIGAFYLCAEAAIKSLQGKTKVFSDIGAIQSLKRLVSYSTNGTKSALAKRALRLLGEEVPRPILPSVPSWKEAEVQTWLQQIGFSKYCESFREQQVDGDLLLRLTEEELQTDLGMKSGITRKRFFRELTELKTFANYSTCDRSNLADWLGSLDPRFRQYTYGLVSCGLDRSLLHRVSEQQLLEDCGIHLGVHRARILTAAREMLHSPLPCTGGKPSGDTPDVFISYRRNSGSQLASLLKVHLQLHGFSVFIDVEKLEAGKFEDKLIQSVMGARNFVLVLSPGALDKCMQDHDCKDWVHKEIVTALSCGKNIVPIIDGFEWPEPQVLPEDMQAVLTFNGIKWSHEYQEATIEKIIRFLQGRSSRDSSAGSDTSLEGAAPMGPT

[10] = MELAS cybrid and Rieske KO viability enhancers – cell-based, MELAS cybrids, Rieske KO mouse fibroblasts, CellTiter-Glo, primary screen (AID 1508586;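 active means mean z-score across replicates of 1.96 or higher in either the MELAS or the Rieske mutant cell line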;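 further: z relative to plate mean and SD of compound and empty wells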); conditions: low glucose
[11] = MELAS cybrid survival, CellTiter-Glo 48 h, stronger effect = higher value
[12] = Rieske KO mouse fibroblast survival, CellTiter-Glo 72 h

SMILES	nuclear beta-catenin stimulation ([1]; at 10 µM)	nuclear beta-catenin stimulation ([1]; stimulation, at 2 µM) [%]	insulin secretion stimulation [2]	viability decrease [3]	tube area decrease [4]	GLP1 secretion stimulation [5]	inhibition of viability [6]	viability decrease (inhibition) [7]	viability decrease (inhibition) [8]	remaining NAD [9]	z-score [10, 11]	z-score [10, 12]
N[C@@H](Cc1ccc(O)cc1)C(=O)O	-2% (inactive)	-0.2	3.9% (inactive)	-7.6% (inactive)	1% (inactive)	3% (inactive)	3.9% (inactive)	-0.8% (inactive)	-0.1% (inactive)	10 nM (inactive)		
Cn1c(=O)c2c(ncn2CC(=O)O)n(C)c1=O	-0.1% (inactive)	-1	0.95% (inactive)	20.3% (inactive)	-15.7% (inactive)	-0.7% (inactive)	12.3% (inactive)	0.4% (inactive)	-5.4% (inactive)		0.592 (inactive)	0.00475
CCOc1ccccc1C(N)=O	0.9% (inactive)	1.6	-1.8% (inactive)	-5.85% (inactive)	-6.8% (inactive)	1.9% (inactive)	22.9% (inactive)	31.4% (inactive)	-1.45% (inactive)	10 nM (inactive)		
CO/N=C(\C(=O)N[C@@H]1C(=O)N2C(C(=O)O)=C(CSc3nc(=O)c(O)nn3C)CS[C@H]12)c1csc(N)n1	-1.8% (inactive)	-0.3	0% (inactive)	-26.6% (inactive)	-1.5% (inactive)	-1.7% (inactive)	-9.17% (inactive)	8.2% (inactive)	-15.1% (inactive)	10 nM (inactive)		
Cc1nc2ccccc2n1Cc1ccc(Cl)cc1	1.3% (inactive)	1.1	-3.2% (inactive)	52.8% (active)	62% (active)	-1.7% (inactive)	45.2% (inactive)	74% (active)	40.1% (inactive)	10 nM (inactive)		
O=C1NCCN1CCN1CCC(c2cn(-c3ccc(F)cc3)c3ccc(Cl)cc23)CC1	5.7% (inactive)	0.1	5.2% (inactive)	99.9% (active)	100% (active)	-1.3% (inactive)	100% (active)	103% (active)	102% (active)		-0.903 (inactive)	0.239
Cc1ncc([N+](=O)[O-])n1C	1.7% (inactive)	22.2	4.1% (inactive)	38.9% (inactive)	-11.6% (inactive)	-0.5% (inactive)	-2.3% (inactive)	-12.5% (inactive)	-4.4% (inactive)	10 nM (inactive)		
Cc1cccn2c(=O)c(-c3nnn[nH]3)cnc12	3% (inactive)	1.7	-1.3% (inactive)	2.1% (inactive)	-6.7% (inactive)	3.6% (inactive)	13.5% (inactive)	8.4% (inactive)	-1.9% (inactive)		0.721 (inactive)	-0.0743
Cc1cc(CC(C)CC(C)(C)C)n(O)c(=O)c1 (stereo not given)	43.5% (active)	50.6	2.2% (inactive)	94.2% (active)	107% (active)	-0.7% (inactive)	67.2% (active)	95.7% (active)	91.5% (active)	10 nM (inactive)		
CC(CN(C)C)C(C)(O)Cc1ccc(Cl)cc1 (stereo not given)	-2% (inactive)	-0.8	7.5% (inactive)	-15% (inactive)	7.9% (inactive)	-2% (inactive)	17.4% (inactive)	-0.8% (inactive)	-9.1% (inactive)		0.453 (inactive)	-0.0123
CCN(CC)C(=O)Nc1ccc(OCC(O)CNC(C)(C)C)c(C(C)=O)c1 (stereo not given)	-1.9% (inactive)	-0.3	9.4% (inactive)	0.3% (inactive)	-7.8% (inactive)	-4.8% (inactive)	12% (inactive)	4.9% (inactive)	-3.6% (inactive)		1.68 (inactive)	0.098
COc1cc(O)c(C(=O)c2ccccc2)cc1S(=O)(=O)O	-0.8% (inactive)	0.1	-1.1% (inactive)	-7.35% (inactive)	-4.4% (inactive)	-0.7% (inactive)	-1.4% (inactive)	-19.9% (inactive)	4.15% (inactive)	10 nM (inactive)		

From PubChem BioAssay
